Test results reported in PubChem BioAssay (NCI).
The panel holds about 79,000 compounds, 15% with a hit somewhere; the sample as a whole holds those more often. Calls of active or inactive are those of the source. No stated cut-off is given here; in the data, active means growth inhibition above about 70%; inactive means the rest.

What was measured:
[1] = NCI Yeast Anticancer Drug Screen. Data for the rad52 strain (AID 147);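 further: 0% = growth of vehicle-treated control cultures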; conditions: S. cerevisiae rad52 mutant growth inhibition, stronger effect = higher value
Procedure, shortened: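 Here a repair-compromised yeast strain receives each compound; its growth is then quantified and normalised to vehicle-only controls.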

[2] = NCI Yeast Anticancer Drug Screen. Data for the wt1 strain (AID 149);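 further: 0% = growth of vehicle-treated wt1 cultures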; conditions: S. cerevisiae wt1 strain (SPY 50644) growth inhibition, stronger effect = higher value
Procedure, shortened: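 wt1 yeast, compound-treated; % growth inhibition vs vehicle control.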

[3] = NCI Yeast Anticancer Drug Screen. Data for the rad50EPP+ strain (AID 151);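 further: 0% = growth of vehicle-treated control cultures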; conditions: S. cerevisiae rad50 mutant strain, stronger effect = higher value
Procedure, shortened: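 Read-out is yeast growth inhibition relative to vehicle; cells used were the rad50EPP+ strain.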

[4] = NCI Yeast Anticancer Drug Screen. Data for the rad50 strain (AID 155);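 further: 0% = growth of vehicle-only cultures of the same strain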; conditions: S. cerevisiae rad50 strain growth inhibition, stronger effect = higher value
Procedure, shortened: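 Genetically altered yeast (DNA repair pathway); compound treatment; growth inhibition vs vehicle ctrl.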

[5] = NCI Yeast Anticancer Drug Screen. Data for the mec2-1 strain (AID 157); conditions: S. cerevisiae mec2-1 strain, stronger effect = higher value
Procedure, shortened: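 Using mec2-1 yeast: add compound, measure growth, express inhibition versus vehicle-treated cultures.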

[6] = NCI Yeast Anticancer Drug Screen. Data for the rad14 strain (AID 159);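 further: 0% = growth of vehicle-treated control cultures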; conditions: S. cerevisiae rad14 strain growth inhibition, stronger effect = higher value
Procedure, shortened: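 Test compounds were applied to a repair-deficient yeast strain. Its growth was then compared with that of cultures given vehicle alone, and inhibition was expressed relative to those controls.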

[7] = NCI Yeast Anticancer Drug Screen. Data for the sgs1 mgt1 strain (AID 161);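 further: 0% = growth of cultures given vehicle only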; conditions: S. cerevisiae sgs1 mgt1 strain, stronger effect = higher value
Procedure, shortened: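 This yeast growth screen uses a strain with defined DNA-repair lesions; compound-treated growth is compared with vehicle-treated growth.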

[8] = NCI Yeast Anticancer Drug Screen. Data for the CLN2oe strain (AID 163);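 further: 0% = growth of vehicle-only control cultures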; conditions: S. cerevisiae CLN2oe strain, stronger effect = higher value
Procedure, shortened: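 Whole-cell yeast growth assay. A strain engineered for altered cell-cycle control received compound, and inhibition relative to vehicle-treated cultures was recorded.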

[9] = NCI Yeast Anticancer Drug Screen. Data for the cln2 rad14 strain (AID 165);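 further: 0% = growth equal to vehicle treated cultures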; conditions: S. cerevisiae cln2 rad14 strain, stronger effect = higher value
Procedure, shortened: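 Yeast strain cln2 rad14, bearing defects in cell cycle control and DNA repair, serves as the test system; values reflect growth inhibition compared with vehicle.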

[10] = NCI Yeast Anticancer Drug Screen. Data for the bub3 strain (AID 167); conditions: S. cerevisiae bub3 mutant strain, stronger effect = higher value
Procedure, shortened: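 Yeast carrying a defined mutation is treated with each compound, and growth is compared with that of vehicle-exposed cells to give inhibition.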

[11] = NCI Yeast Anticancer Drug Screen. Data for the wt2 strain (AID 169);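 further: 0% = growth of vehicle-treated yeast cultures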; conditions: S. cerevisiae wt2 strain growth inhibition, stronger effect = higher value
Procedure, shortened: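 Treated yeast vs. vehicle-treated yeast: growth inhibition determined.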

[12] = NCI Yeast Anticancer Drug Screen. Data for the mlh1 strain (AID 171);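 further: 0% = growth of vehicle-treated control cultures of the same strain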; conditions: S. cerevisiae mlh1 strain growth inhibition, stronger effect = higher value
Procedure, shortened: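 A yeast strain with a defined genetic lesion serves as the test organism. Cultures receive compound or vehicle, and growth is measured.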

[13] = NCI Yeast Anticancer Drug Screen. Data for the sgs1 strain (AID 173);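 further: 0% = growth of vehicle-only control cultures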; conditions: S. cerevisiae sgs1 mutant, stronger effect = higher value
Procedure, shortened: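 A genetically defined yeast mutant is incubated with the test compound, and its growth is compared to that of the same strain given vehicle.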

[14] = NCI Yeast Anticancer Drug Screen. Data for the mlh1 rad18 strain (AID 175); conditions: S. cerevisiae mlh1 rad18 strain growth inhibition, stronger effect = higher value
Procedure, shortened: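 Steps: expose repair-defective yeast to compound; measure growth; express inhibition against vehicle-treated controls.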

[15] = NCI Yeast Anticancer Drug Screen. Data for the rad18 strain (AID 177); conditions: S. cerevisiae rad18 mutant growth inhibition, stronger effect = higher value
Procedure, shortened: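 Measured value is growth inhibition of a yeast strain bearing a DNA repair alteration, referenced to vehicle-treated cells.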

[16] = at 5.0 µM (retest, dose inferred, filed as 0.5)
[17] = at 50.0 µM (retest, dose inferred, filed as 5.0)

Measured: growth inhibition

CC1=CCCC2C1(C)CCC(C)C2(C)Cc1cc(O)ccc1O (stereo not drawn)
active: [1]; at 11.0 µM 70% | [1]; at 33.0 µM 98% | [1]; at 100.0 µM 93% | [2]; at 33.0 µM 98% | [2]; at 100.0 µM 96% | [3]; at 33.0 µM 86% | [3]; at 100.0 µM 88% | [4]; at 33.0 µM 98% | [4]; [17] 96% | [4]; at 50.0 µM 88.9% | [4]; at 100.0 µM 93% | [5]; at 33.0 µM 99% | [5]; [17] 97% | [5]; at 50.0 µM 90.6% | [5]; at 100.0 µM 95% | [6]; at 33.0 µM 98% | [6]; at 100.0 µM 94% | [7]; [17] 97% | [7]; at 50.0 µM 90.5% | [8]; at 33.0 µM 97% | [8]; at 100.0 µM 87% | [9]; [17] 97% | [9]; at 50.0 µM 88.5% | [10]; at 33.0 µM 99% | [10]; [17] 96% | [10]; at 50.0 µM 88.6% | [10]; at 100.0 µM 93% | [11]; at 11.0 µM 98% | [11]; at 33.0 µM 97% | [11]; at 100.0 µM 89% | [12]; at 33.0 µM 98% | [12]; at 100.0 µM 94% | [13]; at 11.0 µM 79% | [13]; at 33.0 µM 99% | [13]; at 100.0 µM 95% | [14]; [16] 83% | [14]; [17] 93% | [14]; at 50.0 µM 88% | [15]; at 33.0 µM 98% | [15]; at 100.0 µM 94%
inactive: [1]; at 1.2 µM 12% | [1]; at 3.7 µM 31% | [2]; at 1.2 µM -5% | [2]; at 3.7 µM 13% | [2]; at 11.0 µM 31% | [3]; at 1.2 µM -6% | [3]; at 3.7 µM 39% | [3]; at 11.0 µM 69% | [4]; at 1.2 µM -3% | [4]; at 3.7 µM 19% | [4]; [16] 22% | [4]; at 11.0 µM 51% | [5]; at 1.2 µM 5% | [5]; at 3.7 µM 17% | [5]; [16] 46% | [5]; at 11.0 µM 45% | [6]; at 1.2 µM 15% | [6]; at 3.7 µM 15% | [6]; at 11.0 µM 35% | [7]; [16] 39% | [8]; at 1.2 µM -73% | [8]; at 3.7 µM -57% | [8]; at 11.0 µM -91% | [9]; [16] 10% | [10]; at 1.2 µM 9% | [10]; at 3.7 µM 18% | [10]; [16] 44% | [10]; at 11.0 µM 60% | [11]; at 1.2 µM -28% | [11]; at 3.7 µM -7% | [12]; at 1.2 µM -1% | [12]; at 3.7 µM 19% | [12]; at 11.0 µM 38% | [13]; at 1.2 µM 4% | [13]; at 3.7 µM 31% | [15]; at 1.2 µM 1% | [15]; at 3.7 µM 24% | [15]; at 11.0 µM 66%
